# TDP-43 yeast inh: TDP-43 toxicity inhibition in yeast; TDP-43 expressing yeast growth rescue, BacTiter-Glo, 24 h; 1.8% of 410,000 active; AID 652104; Potency, µM (top dose mostly 46.1 µM), for inactives: at the top dose growth rescue (activation), actives largely listed as activators; further: potency means the concentration at half of the fitted maximal effect; % of control where 0% means no effect; nearly all actives have a fitted effect of over 50% in size
#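 Yeast cells expressing TDP-43 under galactose induction are exposed to compounds for 24 hr at 30 deg C. BacTiter-Glo luminescence measures growth, so protective compounds score as activators.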
# FUS suppressor: FUS proteinopathy suppression in yeast; S. cerevisiae FUS-expressing, growth rescue, OD600, 24 h; Potency, µM (top dose mostly 76.6 µM), hits mostly activators; 0.24% of 390,000 active;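 further: potency means the concentration at half of the fitted maximal effect; plate controls were DMSO vehicle for no effect and reference control for full effect; nearly all actives have a fitted effect of over 55% in size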
#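 Toxicity suppression screen in FUS-yeast. Cells induced with 2% galactose, starting OD 0.005, treated 24hr at 30C with compounds at multiple final concentrations; growth by OD600.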
# aSyn rescue: alpha-synuclein toxicity inhibition in yeast | Yeast expressing alpha-synuclein, growth rescue, BacTiter-Glo, 24 h | Potency, µM (highest dose often 46.1 µM), without a hit: at the top dose growth rescue (activation), actives largely listed as activators | 0.14% of 370,000 active; further: potency means the concentration at half of the fitted maximal effect; % of control where 0% means no effect; nearly all actives have a fitted effect of over 65% in size
#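 Readout is rescue of growth in alpha-synuclein-expressing yeast, so inhibitors of toxicity appear as activators. Growth after 24 hr at 30 deg C in galactose medium is quantified by luminescence.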
# LDHA block: LDHA (human) enzyme inhibition. 0.15% of 480,000 active. activity change, % (values are at about 110 or 230 µM). AID 1347041. P00338. purified LDHA, NADH/diaphorase-resazurin fluorescence; hits give low values; in the data active means activity change below about -30%; inconclusive means mostly about -25% to -30%;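 further: plate controls were DMSO wells for no effect and wells without enzyme for full effect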
#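 Remaining NADH was detected by diaphorase (0.133 mg/mL) converting 37 µM resazurin to fluorescent resorufin, read at 0 and 20 minutes. The preceding 5-minute room-temperature reaction used 2 nM LDHA, 0.2 mM sodium pyruvate and 0.06 mM NADH at pH 7.4.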
# Abeta rescue: compounds reversing amyloid beta toxicity in yeast. yeast expressing A-beta42, growth rescue, OD600, 48 h; response scale: 0% DMSO, 100% iron-clioquinol control. Potency, µM (top dose mostly 46.1 µM), usual class: activators. 0.063% of 410,000 active. AID 1347071; further: potency means the concentration at half of the fitted maximal effect; nearly all actives have a fitted effect of over 55% in size
#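 Yeast A-beta toxicity model in growth medium with pinned compounds, 48 h at 30 C; growth read as absorbance at 600 nm. Normalized to FeCl3/clioquinol equimolar mix (positive) and DMSO (negative).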
# PTHR1 ag: PTHR1 (human) receptor agonism | 0.075% of 410,000 active | HEK293 GP2 PTHR1 cells, GloSensor cAMP luminescence, 1 h | Q03431 | AID 743266 | Potency, µM (series often up to 115 µM), without a hit: at the highest dose activation, hits mostly activators; further: potency means the concentration at half of the fitted maximal effect; nearly all actives have a fitted effect of over 55% in size
# Target sequence (Q03431 whole entry, looked up): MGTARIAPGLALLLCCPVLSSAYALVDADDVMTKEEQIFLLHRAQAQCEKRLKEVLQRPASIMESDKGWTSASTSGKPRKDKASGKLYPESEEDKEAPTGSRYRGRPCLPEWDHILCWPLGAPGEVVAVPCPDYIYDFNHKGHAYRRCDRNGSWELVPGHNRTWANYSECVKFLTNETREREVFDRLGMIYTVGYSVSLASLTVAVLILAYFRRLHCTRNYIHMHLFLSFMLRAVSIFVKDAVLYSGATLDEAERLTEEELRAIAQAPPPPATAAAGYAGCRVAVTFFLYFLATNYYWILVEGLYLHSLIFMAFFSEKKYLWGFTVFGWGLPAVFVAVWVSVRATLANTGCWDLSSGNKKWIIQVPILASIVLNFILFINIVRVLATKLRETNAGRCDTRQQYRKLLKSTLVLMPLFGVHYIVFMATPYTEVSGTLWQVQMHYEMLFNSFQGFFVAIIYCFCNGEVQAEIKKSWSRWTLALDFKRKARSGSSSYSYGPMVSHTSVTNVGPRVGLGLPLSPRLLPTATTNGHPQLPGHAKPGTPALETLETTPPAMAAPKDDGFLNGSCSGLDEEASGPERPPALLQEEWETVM
#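 HEK-293-derived GP2 cells expressing PTHR1 and a GloSensor cAMP reporter, 3,000/well, plated overnight, given luciferin plus IBMX (each 0.5 mM as added) for 1 h at 37 °C, then compound for 1 h at 37 °C. Luminescence was read after 15 min at room temperature.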
# * = called active by the depositor; i = inactive; ? = inconclusive; . = no result given; [ ] = dose if it differs, or a comment. Rows were chosen to be rich in hits. Some 1.9% of all compounds tested hit in one or more screens of this group. Unless noted, the call rests on the fitted dose curve; in most records, active means well fitted curve in the direction sought with a large enough effect; inconclusive means small, poorly fitted or top-dose-only effect, or another doubt; inactive means no such curve, though single readings can be large; an effect the other way counts as inactive or inconclusive.
SMILES,TDP-43 yeast inh,FUS suppressor,aSyn rescue,LDHA block,Abeta rescue,PTHR1 ag
O=C1C=C(c2cc(F)ccc2F)C[C@@H](c2ccc(Cl)cc2)C1,20µM*,i,13%,3,i,-63%
O=C(COC(=O)c1ccc2ncsc2c1)NCc1ccccc1Cl,20µM*,i,23%,-2,i,-12%
COc1ccc(-c2nc3ccc(C)cc3c(=O)o2)cc1OC,?,i,-1%,-8,i,-28%
Cc1ccc(-n2cnc3cc(C(=O)NCCC4=CCCCC4)ccc32)c(C)c1,25µM*,?,.,6,i,-23%
CCCC(C)NC(=O)Nc1cc(C(=O)NC2CC2)ccc1C (stereo not given),.,.,.,-34*,.,.
Cc1cccc(C(=O)Nc2sc3c(c2C(=O)NCc2ccccc2)CCC3)c1,.,.,.,2,.,.
Cc1cccc(Cn2c(NCc3ccco3)nc3c2c(=O)[nH]c(=O)n3C)c1,.,.,.,9,.,.
COC(=O)C(Cc1cnc(Cl)s1)(C(=O)OC)c1ccc([N+](=O)[O-])cc1[N+](=O)[O-],-8%,i,11%,4,i,-6%
CC1(OC(=O)c2cccs2)C(=O)C=C2C=C(C3CC3)OC=C2C1=O (stereo not given),20µM*,i,-6%,9,i,-7%
COc1ccc(-c2ccc(C(=O)NCC(C)C)c3occc23)c(C)c1,25µM*,i,2%,-6,i,i
CC(Sc1nc(Cl)nc2nc[nH]c12)C(=O)N1CCN(c2ccccc2)CC1 (stereo not given),.,.,.,3,.,.
COc1ccc(-n2c(SCC(=O)Nc3cc(C)c(NC(=O)c4ccccc4)cc3OC)nnc2-c2ccco2)cc1,.,11µM*,.,.,.,.
Cc1ccc(S(=O)(=O)N=Nc2c(O)[nH]c3ccccc23)cc1C,-5%,i,-6%,-36*,i,-41%
COc1ccc(NC(=O)c2noc(C(C)C)c2[N+](=O)[O-])cc1,5%[0.397 µM],i,0%,4,i,4%
Cc1cccc(-c2nc3nc(C)cc(N4CCN(c5ccccc5)CC4)n3n2)c1,?,i,.,-10,i,i
O=C(COc1ccc(-c2nnco2)cc1)c1ccc(F)cc1,.,.,.,2,.,.
CCOC(=O)CSc1nnc2n(-c3ccccc3)c(=O)c3c4c(sc3n12)CC(C(C)(C)C)CC4 (stereo not given),35µM*,?,.,5,i,-2%
COC(=O)c1ccc(NC(=S)NC(=O)C2CCC2)cc1,?,i,-7%,-9,8.9µM*,-55%
Nc1nonc1-n1nnc(C(=O)N/N=C/c2cc(Br)ccc2O)c1CNc1ccccc1,1%,i,-4%,-5,i,i
Cc1cccc(-c2noc(CNC(=O)c3ccc(C)cc3C)n2)c1,2%,i,.,-6,i,i
COCCNC(=O)c1c(N)n(CCC2=CCCCC2)c2nc3ccccc3nc12,?,40µM*,-52%,7,i,-45%
COc1ccc(S(=O)(=O)N2CCCCC2)cc1NC(=S)Nc1ccccc1,6%,.,0%,1,i,i
COc1ccc(-c2nn(C)c3sc(C(=O)N4CCN(c5ccccc5F)CC4)cc23)cc1OC,20µM*,i,.,-8,i,i
COc1cc(-c2coc3c(C(=O)NCc4cccc(Cl)c4)cccc23)ccc1O,?,?,?,-4,i,-51%
COc1ccc(/C(N)=N/OC(=O)c2cccc([N+](=O)[O-])c2C)cc1,7.1µM*,i,-3%,0,i,i
COc1ccc(OCC(=O)N2CCN(c3nnc(-c4ccc(C)cc4)c4ccccc34)CC2)cc1,22µM*,i,3%,-1,i,-40%
COCc1cc(Sc2ccc(Br)cc2)nc(-c2ccccc2)n1,23%,i,-7%,1,i,?
Cc1ccc(C(=O)Nc2nc(-c3ccc([N+](=O)[O-])cc3)cs2)o1,2%,i,-6%,-3,i,i

# Screens: PubChem, National Center for Advancing Translational Sciences (NCATS)
